Assay results: PubChem BioAssay (Tox21)
Results filed as inconclusive are left out. Unmarked numbers belong to inactive results. Calls of active or inactive are those of the source. Calls follow the shape of the dose curve; as a rule, active = well fitted cell-killing curve with a large enough effect in the repeat runs; inconclusive = weak or mixed curves, or effect the other way; inactive = no such curve, though single readings can be large or run the other way.

test: qHTS assay to identify small molecule antagonists of the sonic hedgehog signaling (Shh) pathway - cell viability counter screen (AID 1259367); conditions: NIH/3T3 Gli1-Luc viability, CellTiter-Fluor, 24 h; series mostly up to 92.4 µM; also: nearly all actives have a fitted effect of over 55% in size
From the text: National Center for Advancing Translational Sciences [NCATS]
NIH Chemical Genomics Center [NCGC]
U.S. Environmental Protection Agency [EPA]
National Institutes of Environmental Health Sciences [NIEHS]
National Toxicology Program [NTP]
U.S. Food and Drug Administration [FDA]
The sonic hedgehog (Shh) pathway is essential for normal embryonic development. Dysregulation of the Shh pathway can cause severe developmental defects in organs. Therefore chemicals that interfere with the pathway are potential developmental toxicants. A cell line designated 3T3Gli1-Luc (DMB/OARSA/CFSAN/FDA, Laurel, MD), a NIH/3T3 derived clone containing stably integrated Gli1-Luc reporter is used to detect chemical interference of the Shh pathway, by changes in the expression of the firefly Luc gene under the control of the Gli1 transcriptional response element. This cell line was used to screen Tox21 libraries for identifying and prioritizing the potential developmental toxicants that interfere Shh pathway. Conditioned medium-stimulated mode was used to screen for chemicals inhibiting Shh signaling. The cytotoxicity of the compounds was tested in parallel by measuring the cell viability using CellTiter-Fluor assay system (Promega, Madison, WI) in the same wells.
Tox21 Assay Protocol Summary:
3T3 Gli1-Luc cells were dispensed at 2,000 per well in 5uL of culture medium into white solid bottom 1536-well plates (Greiner Bio-One, Monroe, NC) using a Multidrop Combi (Thermo Scientific, Waltham, MA) dispenser. The assay plates were incubated at 37 C and 5% CO2 for 4hr, and then 23nL of compounds dissolved in DMSO and positive control were transferred using a Pintool station (Wako, San Diego, CA). The compound transfer was followed by the addition of 1ul conditioned medium or assay buffer using two separate tips of Flying Reagent Dispenser (FRD, Aurora Discovery, San Diego, CA). The assay plates were incubated at 37C and 5% CO2 for 24hr. For viability read, after 23hr of compound treatment, 1uL of CellTiter-Fluor reagent (Promega Corporation, Madison, WI) was added to each well of the assay plates using Flying Reagent Dispenser (FRD, Aurora Discovery, San Diego, CA) and incubated the assay plates at 37C for 1hr. The fluorescence signal was quantified using a ViewLux plate reader (Perkin Elmer, Shelton, CT).
% is scaled to controls: 0 for no effect and ±100 for the full control effect.

SMILES	outcome	viability change, negative = cytotoxic
CN(C)C(C)(C)CO	inactive	
O=C1OCCO1	inactive	
CC(=O)OC(C)=O	inactive	
CO[C@@]1(NC(=O)Cc2cccs2)C(=O)N2C(C(=O)O)=C(COC(N)=O)CS[C@@H]21	inactive	
COS(=O)(=O)O	inactive	
OCCN1CCOCC1	inactive	
CCO	inactive	
C=CCN1C[C@H](C(=O)N(CCCN(C)C)C(=O)NCC)C[C@@H]2c3cccc4[nH]cc(c34)C[C@H]21	inactive	
NCC1(Cc2noc(=O)[nH]2)CCCCC1	inactive	
CCC(=O)Oc1ccc2c(c1)CC[C@@H]1[C@@H]2CC[C@@]2(C)[C@H]1C[C@@H](OC(=O)CC)[C@@H]2OC(=O)CC	inactive	
O=C1CCCCO1	inactive	
CC(=O)Nc1ccc(OC(=O)c2ccccc2OC(C)=O)cc1	inactive	
O/N=C/C=N/O	inactive	
Cc1c(Cl)cccc1Cl	inactive	
Cc1ccnc(N)c1	inactive	
C[C@]12CCC(=O)C=C1CC[C@H]1[C@@H]3CC[C@](O)(C(=O)CO)[C@@]3(C)C[C@H](O)[C@@]12F	inactive	
Cn1c(=O)c2[nH]c(Br)nc2n(C)c1=O	inactive	
O=S(=O)(O)c1ccc2c(N=Nc3ccc(S(=O)(=O)O)c4ccccc34)c(O)c(S(=O)(=O)O)cc2c1		-12.4% [at 8.39 µM]
Cc1ccc(C)c([N+](=O)[O-])c1	inactive	
CC1CCc2c(N3CCC(O)CC3)c(F)cc3c(=O)c(C(=O)O)cn1c23 (stereo not given)	inactive	

SMILES	outcome	viability change, negative = cytotoxic
CC1=C(C(=O)O)N2C(=O)[C@@H](NC(=O)[C@H](N)c3ccccc3)[C@H]2SC1	inactive	
NCc1ccc(S(N)(=O)=O)cc1	inactive	
Cc1c(N)cccc1Cl	inactive	
CC(O)CC(C)O (stereo not given)	inactive	
O=C(O)CNC(=O)CNC(=O)CNC(=O)CSC(=O)c1ccccc1	inactive	
CCCCSCCCC	inactive	
[O]=[Mo](=[O])=[O]		0.3% [at 19 µM]
CCc1occc(=O)c1O	inactive	
COC(C)(OC)OC	inactive	
CN1CCOC(c2ccccc2)c2ccccc2C1 (stereo not given)	inactive	
O=C(O)CSCC(=O)NC1CCSC1=O (stereo not given)	inactive	
CC(O)COC(C)(C)C (stereo not given)	inactive	
O=C(O)c1cc2ccccc2nc1C(=O)O	inactive	
CCC(C)OC(C)CC (stereo not given)	inactive	
Cc1ccc(C(C)NC(=O)[C@@H](NC(=O)OC(C)C)C(C)C)cc1 (stereo not given in full)	inactive	
c1ccc(-c2nn[nH]n2)cc1	inactive	
CC(C)[C@H]1CC[C@H](C)C[C@@H]1O	inactive	
O=C(Cl)c1ccccc1[N+](=O)[O-]	inactive	
ONc1ccccc1	inactive	
CC(C)NC(=O)c1ccc(C=O)cc1	inactive	
